Our source for the fluorescence (KMESF) values is PubChem BioAssay AID1775 (NMMLSC, 2009).

Molecules are shown by their SMILES. About 820 (0.37%) of roughly 220,000 compounds were called active. Shown is part of a subset that was picked to be rich in actives. Unmarked numbers belong to inactive results. Rule as the data show it: active = fluorescence above about 47; inactive = the rest.

A short description of the assay: green autofluorescence of compounds with avidin beads – biophysical, 488/530 nm, flow cytometry, artefact control, profiling panel (AID 1775). The note with it: compound fluorescence 488/530 nm, at 10 µM, hits give high values. (In flow cytometry, cells or beads pass a laser one at a time.)
Take `Cn1c(SCC(=O)N2CCCc3ccccc32)nc2ccccc2c1=O`: the fluorescence (KMESF) is 4. As for `COc1ccc(NC(=O)C2C3C=CC(C3)C2C(=O)NCc2ccccn2)c(OC)c1` (stereo not given), the figure is 27.

`CCCn1c(SCC(=O)N2CCc3ccccc32)nnc1-c1ccncc1`: the fluorescence (KMESF) is 7. Turning to `O=C(CCC(=O)N1CCCC1)Nc1ccc([N+](=O)[O-])cc1`, the fluorescence (KMESF) is 9. In the case of `O=C(NC1CC1)c1cccc(Br)c1` it was 4.

With `Cc1cc(OC(=O)c2ccccc2)c([N+](=O)[O-])c(=O)[nH]1`, the fluorescence (KMESF) is 13.

Consider `O=C(Nc1ccccc1Cl)c1ccccc1S(=O)(=O)c1ccccc1[N+](=O)[O-]`, for which the fluorescence (KMESF) was 11. Regarding `CCCCN(Cc1ccccc1)C(=O)C1CCN(Cc2sccc2C)CC1`, the fluorescence (KMESF) is 5. With `O=C(Nc1ccc(-n2ccnc2P(=O)(O)c2ccccc2)cc1)c1ccccc1Br`, the fluorescence (KMESF) is 81 (active). In the case of `COc1ccc(CCNC(=O)CCCCn2c(=O)[nH]c3ccccc3c2=O)cc1OC` it was 39. In the case of `O=C(CCc1ccccc1)NCCc1cccs1` it was 6; in that of `CCOc1ccc(S(=O)(=O)N/N=C(\C)c2ccc(Cl)c(Cl)c2Cl)cc1`, 7. In the case of `O=C(NC1CC1)c1ccc(-c2ccccc2)cc1` it was 11; in that of `CN(CC(=O)NC1CCCCC1)S(=O)(=O)c1ccc(Br)s1`, 32; in that of `COc1ccc(CCNC(=O)CN(c2ccccc2)S(C)(=O)=O)cc1`, 9. For `Fc1cccc(CSc2nnc3ccc(-c4ccncc4)nn23)c1`, the fluorescence (KMESF) was 6. As for `O=C(Nc1ccccc1)c1cccnc1Nc1ccccc1`, the fluorescence (KMESF) was 8.

For the compound `Fc1ccccc1C(c1nnnn1Cc1ccc2c(c1)OCO2)N1CCN(Cc2ccccc2)CC1` (stereo not given), the fluorescence (KMESF) was 5.

For `CCOC(=O)c1sc(NC(=O)CSc2n[nH]c(CC)n2)nc1C`, the fluorescence (KMESF) was 15. In the case of `CNC(=S)NNC(=O)c1oc2nc(-c3ccccc3)cc(-c3ccco3)c2c1N` it was 7. In the case of `CN1CCN(Cc2c(O)ccc3c2oc(=O)c2ccccc23)CC1`, the fluorescence (KMESF) is 22. In the case of `CN(C)c1ccc(/C=C/C(=O)c2ccc(C(C)(C)C)cc2)cc1[N+](=O)[O-]` it was 57 (active). In the case of `CC(C(=O)NC1CCCC1)N(c1ccc(Oc2ccccc2)cc1)S(C)(=O)=O` (stereo not given) it was 9; in that of `CC(C)(C)NC(=O)NCc1ccco1`, 6.

`O=C(CC12CC3CC(CC(C3)C1)C2)NCc1ccco1`: the fluorescence (KMESF) is 11. As for `O=C(COC(=O)Cn1cnc2ccccc2c1=O)NCC12CC3CC(CC(C3)C1)C2`, the figure is 5; as for `COc1ccc(-c2nnn(CC(=O)N(CCO)C(C(=O)NC3CCCC3)c3ccc(F)cc3)n2)cc1` (stereo not given), 12; as for `Cc1cc(Cl)ccc1NC(=S)N1CCC(C(N)=O)(N2CCCCC2)CC1`, 10. As to `CC(C)Cn1cnc2c1c(=O)n(CC(O)c1ccccc1)c(=O)n2CC(C)C` (stereo not given), the fluorescence (KMESF) was 67 (active).

For `COc1ccc(Br)cc1C(=O)Nc1cccc(C)c1C`, the fluorescence (KMESF) is 8. As for `COc1cc(OC)cc(-c2nc3nc(C)c(CCC(=O)NCc4ccco4)c(C)n3n2)c1`, the figure is 59 (active); as for `Cc1nnc(OCC(=O)NCCC2=CCCCC2)c2ccccc12`, 20. In the case of `COC(=O)c1c(C(=O)OC)c(-c2cccc(C)c2)n2c1CS(=O)C2` (stereo not given) it was 7; in that of `COC(=O)c1cn(C(=O)c2ccc(Cl)cc2)c2ccccc12`, 4. As for `COC(=O)c1c(NC(=O)CN(c2ccc(C)c(C)c2)S(C)(=O)=O)sc2c1CCCC2`, the figure is 7; as for `Cc1cc(C)nc(/N=C2\NC(=O)CC(C(=O)O)N2c2ccc(Cl)cc2Cl)n1` (stereo not given), 66 (active).

For `COc1ccc(/C(=N\O)c2nccc3cc(OC)c(OC)cc23)cc1OC`, the fluorescence (KMESF) is 7. As to `O=C(COc1ccc(Cl)cc1)NCCC1=CCCCC1`, the fluorescence (KMESF) was 51 (active). Turning to `Cc1ccc(NC(=O)Nc2nnc(-c3ccncc3)s2)cc1`, the fluorescence (KMESF) was 6. Consider `CCOC(=O)c1oc2c(CN3CCN(C)CC3)c(O)ccc2c(=O)c1-c1ccc(Br)cc1`, for which the fluorescence (KMESF) was 189 (active).

As to `CCOC(=O)c1c(/N=C/c2cc(C)ccc2O)sc2c1CCC2`, the fluorescence (KMESF) is 14.

Turning to `N#CCSc1nn(-c2ccc(F)cc2)c(=S)s1`, the fluorescence (KMESF) was 24. In the case of `CCOc1cnc(C(=O)NNC(=O)c2ccccc2Br)o1` it was 15. For `Cc1ccc(S(=O)(=O)/N=C(/NC(=S)Nc2c(C)n(C)n(-c3ccccc3)c2=O)c2ccccc2)cc1`, the fluorescence (KMESF) was 53 (active). On to `O=C(CCCCCn1c(=O)[nH]c2ccccc2c1=O)NCCc1c[nH]c2ccccc12`, for which the fluorescence (KMESF) was 14. In the case of `CCCCc1nc2c(=O)[nH]c3ccccc3c2o1` it was 26. In the case of `CSc1ccc(CN2C(=O)NC3(CCCCCC3)C2=O)cc1`, the fluorescence (KMESF) is 50 (active). With `CC(C)C(=O)Nc1c(O)c2ccccc2[nH]c1=O`, the fluorescence (KMESF) is 10. As for `O=C(CSc1ccccc1)Nc1ccc(C(=O)Nc2cccc(O)c2)cc1`, the figure is 15; as for `CC(=O)NCC(=O)N(Cc1ccco1)C1(C(=O)NC2CCCC2)CCCCC1`, 6; as for `COc1cc2c(cc1OC)C(c1ccncc1)CC(=O)N2` (stereo not given), 47 (active). In the case of `CC1Cc2ccccc2N1S(=O)(=O)c1ccc(Cl)nc1` (stereo not given) it was 4; in that of `CC(=O)Nc1ccc(NC(=O)COc2ccccc2C(=O)Nc2cccc(Cl)c2Cl)cc1`, 14. In the case of `CC1CCc2c(c3ccccc3[nH]c2=O)O1` (stereo not given) it was 57 (active). On to `O=C(NC1CC1)c1ccc2c(c1)NC(=O)c1ccccc1S2`, for which the fluorescence (KMESF) was 80 (active).

On to `O=C(CN1CCN(c2ccc(Cl)cc2)CC1)N1CCCC1`, for which the fluorescence (KMESF) was 13. As for `C=CC1C(OC2OC(CO)C(O)C(O)C2O)OC=C(C(=O)OC)C1CC1CC(=O)CC(CC(=O)CCc2ccc(O)cc2)O1` (stereo not given), the figure is 8. In the case of `O=C(NC(=S)Nc1ccc(S(=O)(=O)N2CCOCC2)cc1)c1ccccc1[N+](=O)[O-]`, the fluorescence (KMESF) was 10.

For the compound `O=C(CSc1ccc2nnc(-c3ccccc3)n2n1)N1CCCc2ccccc21`, the fluorescence (KMESF) was 76 (active). Consider `CCC(C)(C)n1nnnc1C(c1cccs1)N1CCN(Cc2ccccc2)CC1` (stereo not given), for which the fluorescence (KMESF) is 5.

For the compound `Cc1ccc(CN2C(=O)N/C(=C/c3cc(C)n(-c4ccccn4)c3C)C2=O)cc1`, the fluorescence (KMESF) was 16. With `Nc1c(-c2ccc(F)cc2)cnc2ncnn12`, the fluorescence (KMESF) was 76 (active). In the case of `CCc1ccccc1NC(=O)Cc1cn(C)c2ccccc12` it was 10. As for `CC(NC(=O)COC(=O)c1cc(=O)[nH]c2ccccc12)c1ccccc1` (stereo not given), the figure is 7; as for `Cc1ccc(S(=O)(=O)N2CCOCC2)cc1C(=O)NC(=S)N(Cc1ccccc1)C(C)C`, 4.

Turning to `COc1cc(CO)c(C2(CO)CCCC2)cc1OC`, the fluorescence (KMESF) was 36. As to `COC(=O)CNC(=O)c1ccc(OC2CCN(C(=O)C3CC3)CC2)cc1`, the fluorescence (KMESF) was 7.

Take `COCCCn1c(-c2cccs2)nc2nc3ccccc3nc21`: the fluorescence (KMESF) was 6. On to `O=C(Cc1cccs1)Nc1cccc(-c2nc3ccccc3[nH]2)c1`, for which the fluorescence (KMESF) was 14. With `O=C(c1ccco1)N1CCN(c2cccc(Cl)c2)CC1`, the fluorescence (KMESF) is 13.
